This passage reports AC50 and outcome results from PubChem BioAssay (EPA / NIEHS).

Activity calls are given as the source filed them. How the source made its calls: active means hit-call score of the fitted dose curve at least 0.9, where 1 is the maximum; inactive means score below 0.9.

Common to all, as to settings: mRNA level, 48 h; actives raise or lower the signal
Read-out in assay [1]: Early growth response protein 1 (EGR1) transcription factor, EGR1 (gene 1958)
Nature of the assay: LTEA_HepaRG_EGR1: Life Technologies and Expression Analysis (LTEA) Assay for Early growth response protein 1 (EGR1) transcription factor using HepaRG (AID 2283490). The method, boiled down:
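HepaRG, 48 h exposure, 8-pt half-log series from 100 uM, 0.5% DMSO vehicle; EGR1 transcript by TaqMan qRT-PCR (Fluidigm array), housekeeping-normalized; bidirectional fit relative to DMSO baseline.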

Read-out in assay [2]: Ezrin (EZR), EZR (gene 7430)
Nature of the assay: LTEA_HepaRG_EZR: Life Technologies and Expression Analysis (LTEA) Assay for Ezrin (EZR) using HepaRG (AID 2283491). The method, boiled down: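 Read-out is EZR transcript level by qRT-PCR, normalized to three housekeeping genes and fitted bidirectionally against the DMSO control. Human HepaRG cells received test chemicals for 48 h at eight half-log concentrations up to 100 uM in 0.5% DMSO.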

Read-out in assay [3]: Cytochrome P450 3A7 (Homo sapiens) (UniProt P24462)
Nature of the assay: LTEA_HepaRG_CYP3A7: Life Technologies and Expression Analysis (LTEA) Assay for CYP3A7 using HepaRG (AID 2283492). The method, boiled down: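 HepaRG cells plated 48 h, then dosed in serum-free induction medium for 48 h at 8 concentrations (top 100 uM, half-log steps, 0.5% DMSO). CYP3A7 mRNA by qRT-PCR, normalised to ACTB/GAPDH/POLR2A; bidirectional fit versus DMSO.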

Read-out in assay [4]: CYP3A5 (gene 1577)
Put plainly: LTEA_HepaRG_CYP3A5: Life Technologies and Expression Analysis (LTEA) Assay for CYP3A5 using HepaRG (AID 2283493). Summed up: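 qRT-PCR read-out: CYP3A5 transcript in HepaRG lysates, housekeeping-normalized (ACTB/GAPDH/POLR2A), fitted bidirectionally against 0.5% DMSO baseline. Exposure 48 h, eight half-log concentrations up to 100 uM, duplicates.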

Read-out in assay [5]: Fatty Acid-Binding Protein 1 (FABP1), FABP1 (gene 2168)
Nature of the assay: LTEA_HepaRG_FABP1: Life Technologies and Expression Analysis (LTEA) Assay for Fatty Acid-Binding Protein 1 (FABP1) using HepaRG (AID 2283494). The method, boiled down: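 qRT-PCR readout of FABP1 transcript (normalized to three housekeeping genes) after 48 h chemical exposure of HepaRG cells; eight concentrations, half-log steps, max 100 uM, 0.5% DMSO vehicle; gain or loss fitted relative to DMSO baseline.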

Read-out in assay [6]: Glutathione S-Transferase (GSTA2), GSTA2 (gene 2939)
Nature of the assay: LTEA_HepaRG_GSTA2: Life Technologies and Expression Analysis (LTEA) Assay for Glutathione S-Transferase (GSTA2) using HepaRG (AID 2283497). The method, boiled down:
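qRT-PCR readout of GSTA2 transcript, normalized to three housekeeping genes, fitted bidirectionally against 0.5% DMSO baseline. Differentiated HepaRG cells received compound for 48 h at 8 concentrations (top 100 uM, half-log steps).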

Read-out in assay [7]: Glutamate-cysteine ligase catalytic (GCLC), GCLC (gene 2729)
Nature of the assay: LTEA_HepaRG_GCLC: Life Technologies and Expression Analysis (LTEA) Assay for Glutamate-cysteine ligase catalytic (GCLC) using HepaRG (AID 2283498). Summed up:
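HepaRG, 48 h exposure, 8-pt half-log series from 100 uM, 0.5% DMSO vehicle; TaqMan qRT-PCR for GCLC mRNA, housekeeping-normalized; bidirectional curve fit vs DMSO baseline.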

Read-out in assay [8]: growth arrest and DNA damage 45 (GADD45G), GADD45G (gene 10912)
Nature of the assay: LTEA_HepaRG_GADD45G: Life Technologies and Expression Analysis (LTEA) Assay for growth arrest and DNA damage 45 (GADD45G) using HepaRG (AID 2283499). The method, boiled down:
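Differentiated human HepaRG cells in serum-free induction medium were exposed for 48 h to 8 half-log concentrations up to 100 uM in 0.5% DMSO, in duplicate. GADD45G mRNA was measured by TaqMan qRT-PCR, normalised to ACTB, GAPDH and POLR2A, and fitted bidirectionally against DMSO.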

Read-out in assay [9]: Glutamate-cysteine ligase regulatory (GCLM), GCLM (gene 2730)
Nature of the assay: LTEA_HepaRG_GCLM: Life Technologies and Expression Analysis (LTEA) Assay for Glutamate-cysteine ligase regulatory (GCLM) using HepaRG (AID 2283500). Summed up: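 HepaRG, 48 h dosing, 100 uM top, half-log x8, 0.5% DMSO vehicle. Readout: GCLM mRNA by TaqMan qRT-PCR, housekeeping-normalized (ACTB/GAPDH/POLR2A). Curves fit bidirectionally vs DMSO baseline.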

Read-out in assay [10]: Glutathione S-transferase M3 (GSTM3), GSTM3 (gene 2947)
Nature of the assay: LTEA_HepaRG_GSTM3: Life Technologies and Expression Analysis (LTEA) Assay for Glutathione S-transferase M3 (GSTM3) using HepaRG (AID 2283501). Summed up: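 Differentiated HepaRG cells in serum-free induction medium were exposed in duplicate for 48 h to 8 half-log concentrations up to 100 uM in 0.5% DMSO. GSTM3 mRNA was measured by TaqMan qRT-PCR, normalized to ACTB/GAPDH/POLR2A, and fitted bidirectionally versus DMSO.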

Read-out in assay [11]: Heat shock 70 kDa protein 1 (HSPA1A), gene 3303
Nature of the assay: LTEA_HepaRG_HSPA1A: Life Technologies and Expression Analysis (LTEA) Assay for Heat shock 70 kDa protein 1 (HSPA1A) using HepaRG (AID 2283502). The method, boiled down:
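HepaRG, 48 h exposure, 8-pt half-log CRC from 100 uM in 0.5% DMSO, duplicates. Readout: TaqMan qRT-PCR of HSPA1A mRNA, housekeeping-normalized (ACTB/GAPDH/POLR2A). Bidirectional fit vs 0.5% DMSO baseline.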

Read-out in assay [12]: Hypoxia-inducible factor 1-alpha (Homo sapiens) (UniProt Q16665)
Put plainly: LTEA_HepaRG_HIF1A: Life Technologies and Expression Analysis (LTEA) Assay for Hypoxia-inducible factor 1 (HIF1A) Trancription factor using HepaRG (AID 2283503). The method, boiled down: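 Gain- or loss-of-signal HIF1A mRNA changes are fitted against a DMSO baseline. HepaRG cultures receive eight concentrations, highest 100 uM, for 48 h in serum-free induction medium with 0.5% DMSO.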

Read-out in assay [13]: 3-Hydroxy-3-Methylglutaryl-CoA Synthase 2 (HMGCS2), HMGCS2 (gene 3158)
Put plainly: LTEA_HepaRG_HMGCS2: Life Technologies and Expression Analysis (LTEA) Assay for 3-Hydroxy-3-Methylglutaryl-CoA Synthase 2 (HMGCS2) using HepaRG (AID 2283504). Summed up: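 Differentiated human HepaRG cells were exposed in duplicate for 48 h in serum-free induction medium to eight concentrations (top 100 uM, half-log steps, 0.5% DMSO). HMGCS2 mRNA was quantified by TaqMan qRT-PCR, normalised to ACTB, GAPDH and POLR2A, then fitted bidirectionally against DMSO.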

Read-out in assay [14]: HGF (gene 3082)
Nature of the assay: LTEA_HepaRG_HGF: Life Technologies and Expression Analysis (LTEA) Assay for Hepatocyte Growth Facto (HGF) using HepaRG (AID 2283505). Summed up:
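Differentiated human HepaRG cells in serum-free induction medium were exposed in duplicate for 48 h to eight concentrations (top 100 uM, half-log steps, 0.5% DMSO). HGF mRNA was quantified by qRT-PCR, normalized to ACTB, GAPDH and POLR2A.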

Read-out in assay [15]: Insulin Like Growth Factor 1 (IGF1), IGF1 (gene 3479)
Nature of the assay: LTEA_HepaRG_IGF1: Life Technologies and Expression Analysis (LTEA) Assay for Insulin Like Growth Factor 1 (IGF1) using HepaRG (AID 2283506). The method, boiled down:
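qRT-PCR readout of IGF1 mRNA, normalized to three housekeeping genes, after 48 h chemical exposure of HepaRG cells. Concentrations: 8-point half-log series, top 100 uM, 0.5% DMSO vehicle. Gain or loss fitted against DMSO baseline.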

Read-out in assay [16]: Insulin-like growth factor-binding protein 1 (IGFBP1), IGFBP1 (gene 3484)
Put plainly: LTEA_HepaRG_IGFBP1: Life Technologies and Expression Analysis (LTEA) Assay for Insulin-like growth factor-binding protein 1 (IGFBP1) using HepaRG (AID 2283508). The method, boiled down: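 Differentiated human HepaRG cells in serum-free induction medium were exposed in duplicate for 48 h to eight concentrations, top 100 uM with half-log dilutions, in 0.5% DMSO. Transcript levels came from qRT-PCR normalised to ACTB, GAPDH and POLR2A, fitted bidirectionally against DMSO.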

Read-out in assay [17]: Interleukin 6 (IL6), IL6 (gene 3569)
Put plainly: LTEA_HepaRG_IL6: Life Technologies and Expression Analysis (LTEA) Assay for Interleukin 6 (IL6) using HepaRG (AID 2283509). Summed up: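 qRT-PCR read-out of IL6 transcript, normalized to three housekeeping genes, after 48 h chemical exposure of HepaRG cells; 8-point half-log series, top 100 uM, 0.5% DMSO vehicle. Bidirectional curve fitting against DMSO baseline.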

Read-out in assay [18]: Pro-epidermal growth factor (Homo sapiens) (UniProt P01133)
Put plainly: LTEA_HepaRG_EGF: Life Technologies and Expression Analysis (LTEA) Assay for Epidermal growth factor (EGF) using HepaRG (AID 2283489). Summed up:
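Differentiated human HepaRG cells, plated 48 h then switched to serum-free induction medium, were exposed for 48 h to test chemicals (8-point half-log series, top 100 uM, 0.5% DMSO). EGF mRNA was quantified by qRT-PCR, normalized to ACTB, GAPDH, POLR2A.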

Read-out in assay [19]: Cytochrome P450 4A22 (Homo sapiens) (UniProt Q5TCH4)
Nature of the assay: LTEA_HepaRG_CYP4A22: Life Technologies and Expression Analysis (LTEA) Assay for Cytochrome P450 4A22 (CYP4A22) using HepaRG (AID 2283495). Summed up:
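qRT-PCR of CYP4A22 mRNA (Fluidigm TaqMan, normalized to three housekeeping genes) after 48 h chemical exposure of HepaRG cells; 8-point half-log series, top 100 uM, 0.5% DMSO vehicle. Bidirectional curve fitting vs DMSO baseline.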

Read-out in assay [20]: Cytochrome P450 7A1 (Homo sapiens) (UniProt P22680)
Nature of the assay: LTEA_HepaRG_CYP7A1: Life Technologies and Expression Analysis (LTEA) Assay for Cytochrome P450 7A1 (CYP7A1) using HepaRG (AID 2283496). Summed up: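 Using 0.5% DMSO as vehicle and baseline, chemicals were tested in duplicate over an 8-point range from 100 uM on HepaRG cells for 48 h; qRT-PCR signals were normalised to ACTB, GAPDH and POLR2A.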

Hypoxia-inducible factor 1-alpha (Homo sapiens), sequence (Q16665 whole entry, looked up): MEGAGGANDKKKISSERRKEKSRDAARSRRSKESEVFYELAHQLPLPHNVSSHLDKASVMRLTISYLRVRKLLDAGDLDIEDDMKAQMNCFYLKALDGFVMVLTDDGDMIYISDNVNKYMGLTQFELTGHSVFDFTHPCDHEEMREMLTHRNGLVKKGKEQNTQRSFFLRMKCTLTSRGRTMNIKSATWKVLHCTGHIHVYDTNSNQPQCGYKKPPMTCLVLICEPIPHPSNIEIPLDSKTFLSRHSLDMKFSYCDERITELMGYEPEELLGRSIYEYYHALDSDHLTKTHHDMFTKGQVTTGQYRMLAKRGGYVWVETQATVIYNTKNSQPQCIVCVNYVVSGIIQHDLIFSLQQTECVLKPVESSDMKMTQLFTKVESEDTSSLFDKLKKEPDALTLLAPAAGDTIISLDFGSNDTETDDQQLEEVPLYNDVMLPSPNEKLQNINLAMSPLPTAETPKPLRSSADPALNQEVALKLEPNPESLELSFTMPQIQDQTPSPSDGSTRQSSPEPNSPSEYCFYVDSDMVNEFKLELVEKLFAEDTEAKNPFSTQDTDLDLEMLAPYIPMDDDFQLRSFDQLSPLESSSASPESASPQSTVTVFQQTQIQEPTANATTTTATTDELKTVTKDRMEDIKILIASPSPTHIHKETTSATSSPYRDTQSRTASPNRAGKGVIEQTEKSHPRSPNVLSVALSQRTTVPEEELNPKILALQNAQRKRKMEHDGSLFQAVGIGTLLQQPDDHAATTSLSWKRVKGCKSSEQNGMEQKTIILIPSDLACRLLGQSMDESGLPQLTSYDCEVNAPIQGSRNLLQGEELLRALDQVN
Cytochrome P450 3A7 (Homo sapiens), sequence (P24462 whole entry, looked up): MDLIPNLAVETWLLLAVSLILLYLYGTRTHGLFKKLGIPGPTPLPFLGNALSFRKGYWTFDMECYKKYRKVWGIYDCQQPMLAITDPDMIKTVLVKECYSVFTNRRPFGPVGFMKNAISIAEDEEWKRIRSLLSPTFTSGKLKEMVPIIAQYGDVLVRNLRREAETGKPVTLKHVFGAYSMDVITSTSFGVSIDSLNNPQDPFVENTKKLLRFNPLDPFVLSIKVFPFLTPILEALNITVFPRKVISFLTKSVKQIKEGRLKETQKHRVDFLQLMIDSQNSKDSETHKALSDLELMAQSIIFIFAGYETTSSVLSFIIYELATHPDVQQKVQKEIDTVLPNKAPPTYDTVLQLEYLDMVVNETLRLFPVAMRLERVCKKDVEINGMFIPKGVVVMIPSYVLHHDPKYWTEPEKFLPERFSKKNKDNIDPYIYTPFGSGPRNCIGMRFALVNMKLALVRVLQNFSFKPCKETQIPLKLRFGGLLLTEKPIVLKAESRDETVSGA

`CC(=O)[O][Hg][c]1ccccc1`: the AC50 (usually the midpoint of the concentration-response curve, whichever way the signal moves) is 26.9 µM (active) in assay [1]; 5 µM (active) in [3]; 11 µM (active) in assay [4]; 13 µM (active) in [5]; 25.4 µM (active) in assay [6]; 23.1 µM (active) in assay [7]. Moreover, the AC50 in assay [8] is 82.8 µM (active); in [9], 23 µM (active); in assay [11], 50 µM (active); in assay [13] it was 23.3 µM (active); in assay [14], 2.1 µM (active); in assay [15], 23.1 µM (active). For the same compound, the AC50 in [16] was 4.6 µM (active); in assay [17], 16 µM (active). The result in assay [2], in assay [10] and in assay [12] was inactive.
Take `ClC1(Cl)C2(Cl)C3(Cl)C4(Cl)C(Cl)(Cl)C5(Cl)C3(Cl)C1(Cl)C5(Cl)C24Cl` (centres undefined): the outcome in [18], in assay [1], in [2], in assay [4], in assay [19] and in assay [20] was inactive. In addition, the outcome in [6], in assay [7], in [8], in assay [9], in assay [10] and in assay [11] was inactive. The outcome in assay [12], in [13], in assay [14], in assay [15], in [16] and in assay [17] was inactive. The AC50 in assay [3] is 4.64 µM (active); in [5], 3.49 µM (active).
Consider `CCCCCCCCc1ccc(O)cc1`, for which the result in [1], in assay [2], in assay [3], in [4], in assay [6] and in [7] was inactive. The compound was classed as inactive in assay [8], in [9], in assay [10], in assay [11], in assay [12] and in assay [14]. The result in assay [15], in assay [16] and in [17] was inactive. Moreover, the AC50 in [5] was 71.8 µM (active); in assay [13] it was 64.6 µM (active).
On to `O=c1[nH]c(=O)[nH]c(=O)[nH]1`, for which the compound was called inactive in assay [18], in assay [1], in assay [2], in [3], in assay [4] and in assay [5]. In addition, the result in assay [19], in assay [20], in assay [6], in assay [7], in [8] and in [9] was inactive. For the same compound, the compound was called inactive in [10], in assay [11], in assay [12], in assay [13], in [14] and in assay [15]. Further, the outcome in [16] and in assay [17] was inactive.
